About 83,000 compounds went through this panel and 20% of them were active in at least one assay; those are over-represented in the sample as a whole.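 Cell lines were cultured in 96-well plates, exposed to a single compound concentration, and assessed for percent growth 48 hours later.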 Active and inactive are the calls of the source. Rule for the calls: active = growth percent below 10; inactive = the rest.
What was measured:
Assay in all cases: NCI-60 one-dose screen, 48 h (100 = growth as untreated, 0 = no growth, -100 = all killed)
Details in all cases: 10 µM unless noted
[1] = tested on: SR leukemia
[2] = tested on: OVCAR-8 ovarian
[3] = tested on: OVCAR-5 ovarian
[4] = tested on: OVCAR-4 ovarian
[5] = tested on: SK-OV-3 ovarian
[6] = tested on: IGROV1 ovarian
[7] = tested on: OVCAR-3 ovarian
[8] = tested on: NCI/ADR-RES ovarian
[9] = tested on: HS 578T breast

Measured: growth

N#CC1=C(N)Oc2c(c(N)nn2-c2ccccc2)C1c1ccc(Cl)cc1 (configuration not stated)
inactive: [1] 95.8% | [2] 95.4% | [3] 102% | [4] 105% | [5] 81.7% | [6] 84.5% | [7] 109% | [8] 101%

COc1cccc(-c2nn(-c3ccccc3)cc2-c2ccnc(NCCCNS(=O)(=O)c3ccc(C(F)(F)F)cc3)c2)c1
inactive: [2] 30.7% | [3] 50.1% | [4] 33.5% | [5] 37.7% | [6] 39.6% | [7] 36% | [9] 38.7% | [8] 22.8%
active: [1] -13.1%

Nc1ccccc1NC(=O)c1ccc(CN2CCC/C(=C\c3ccccn3)C2=O)cc1
inactive: [1] 14.1% | [2] 26.4% | [3] 20.9% | [4] 47.6% | [5] 48.2% | [6] 21.2% | [7] 27.6% | [9] 36.2% | [8] 28.7%

CC(=O)c1c(C)[nH]c(-c2nc3ccc(N4CCN(C)CC4)cc3[nH]2)c1-c1ccc(OCC2CCOCC2)cc1
inactive: [1] 28.1% | [2] 38% | [3] 43.8% | [4] 35.7% | [5] 13.5% | [6] 16.2% | [7] 30.7% | [9] 19.5% | [8] 31.7%

O=C1OC(c2ccc(Cl)c(Cl)c2)=C/C1=C/c1cccc([N+](=O)[O-])c1
inactive: [1] 117% | [2] 99.4% | [3] 96.1% | [4] 116% | [5] 96.5% | [6] 81.8% | [7] 111% | [9] 97.7% | [8] 104%

NNC(=O)c1nc2ccccc2[nH]1
inactive: [1] 96.4% | [2] 97.1% | [3] 97.9% | [4] 118% | [5] 83.3% | [6] 106% | [7] 108% | [9] 109% | [8] 112%

CCCCCCCN(CCCCCCC)C(=N)c1ccnc2ccccc12
inactive: [3] 34.7% | [5] 36.8%
active: [1] -44.5% | [2] -40.8% | [4] 5.2% | [6] 4.57% | [7] -41.8% | [9] -43.6% | [8] -52.5%

Cc1cc2nc3c4cc(Cl)ccc4n(CCN(C)C)c3nc2cc1C
active: [1] 5.12% | [6] 4.29%
inactive: [2] 19.1% | [3] 21.8% | [4] 27.1% | [5] 31.1% | [7] 32.9% | [9] 45.5% | [8] 13.6%

CC(c1ccccc1)N1C(=O)C(C2SC(=S)N(C(C)c3ccccc3)C2=O)SC1=S (configuration not stated)
inactive: [1] 41.4% | [2] 96.6% | [3] 98.8% | [4] 97.2% | [5] 106% | [6] 76.5% | [7] 76.8% | [9] 96% | [8] 97.9%

COc1ccc(CCN2C(=O)C(C)(C)SC2=S)cc1OC
inactive: [1] 103% | [2] 102% | [3] 104% | [4] 96.6% | [5] 108% | [6] 94.4% | [7] 107% | [8] 100%

Cc1ccc(S(=O)(=O)Nc2ccc(-c3cc(-c4cccc(F)c4)c(C#N)c(=O)[nH]3)cc2)cc1
inactive: [1] 54.9% | [2] 80.1% | [3] 99.9% | [4] 67% | [5] 99.7% | [6] 73.1% | [7] 82.6% | [9] 89.7% | [8] 90.7%

CN(C)CCCCC(C(=O)CBr)(c1ccccc1)c1ccccc1
inactive: [2] 25.8% | [3] 45.2% | [4] 12.1% | [5] 79.1% | [6] 44.4% | [9] 24.2% | [8] 43.9%
active: [1] 8.41% | [7] -44%

C/C(=N\Nc1cc(C)c2ccccc2n1)c1ccccn1
active: [1] 1.94% | [2] -23.3% | [4] -8.85% | [6] -26.7% | [7] -0.251% | [8] -8.13%
inactive: [3] 20.6% | [5] 22.3% | [9] 35.6%

Cc1oc(-c2ccccc2Cl)cc1C(=O)Nc1ccc(S(N)(=O)=O)cc1
inactive: [1] 101% | [2] 98.1% | [3] 102% | [4] 96.8% | [5] 98.5% | [6] 113% | [7] 117% | [9] 101% | [8] 102%

CCCCC(=O)OC1CCCCC1C (configuration not stated)
inactive: [1] 95% | [2] 87% | [3] 90.9% | [4] 104% | [5] 89.4% | [6] 106% | [7] 107% | [8] 96.7%

O=C1c2ccccc2NC(c2cn(-c3ccccc3)nc2-c2cccnc2)N1Cc1ccccc1 (configuration not stated)
inactive: [1] 78.8% | [2] 98.3% | [3] 91.5% | [4] 92.2% | [5] 117% | [6] 76.5% | [7] 102% | [9] 96.2% | [8] 97.3%

Cc1ccc(-c2ccc(/C=C(\C#N)c3nc(-c4ccco4)cs3)o2)cc1
inactive: [1] 89.8% | [2] 99.8% | [3] 77.5% | [4] 28.1% | [5] 101% | [6] 63.5% | [7] 112% | [9] 107% | [8] 103%

Oc1cccc2ccc(N/N=C/c3cc(CN4CCCCC4)c(O)c4ncccc34)nc12
active: [1] -12.7% | [2] 8.27% | [4] 8.09% | [5] -30.5% | [7] 7.62% | [8] 8.58%
inactive: [3] 36.4% | [6] 14.3% | [9] 17.1%

c1cc(N2CCCC2)c2nc(-c3[nH]ncc3Nc3ncnc4[nH]ccc34)[nH]c2c1
active: [1] 5.49% | [2] 1.75% | [3] -9.59% | [4] -13.6% | [5] -8.07% | [6] -17.9% | [7] -14% | [9] -4.25% | [8] -21.1%

Cn1cccc1/C=C1/SC(=S)N(CCc2ccc(O)cc2)C1=O
inactive: [1] 24.1% | [2] 67.1% | [3] 95.9% | [4] 89.4% | [5] 83.5% | [6] 45.7% | [7] 39.4% | [9] 67.7% | [8] 16.3%

C#CCC(C)(O)/C=C/C1=C(C)CCCC1(C)C (configuration not stated)
inactive: [1] 107% | [2] 101% | [3] 88.7% | [4] 107% | [5] 92.3% | [6] 102% | [7] 106% | [9] 108% | [8] 99.8%

N#CC1c2ccccc2-c2ccccc2N1C(=O)c1ccccc1 (configuration not stated)
inactive: [1] 65.2% | [2] 22.3% | [3] 41.8% | [4] 38.1% | [5] 54.3% | [6] 24.2%
active: [7] -8.36% | [9] 7.52% | [8] -47.4%

CCC1C(=O)COC1=O (configuration not stated)
inactive: [1] 99.2% | [2] 96.6% | [3] 108% | [4] 105% | [5] 71.4% | [6] 104% | [7] 109% | [9] 99.1% | [8] 87.9%

COc1ccc(-c2cc(-c3c(C)oc4cc5occc5c(OC)c4c3=O)nc(N)c2C#N)cc1OC
inactive: [2] 61.2% | [3] 92.9% | [4] 74.6% | [5] 75.7% | [6] 51.8% | [7] 77.4% | [9] 53.5% | [8] 61.9%
active: [1] 5.99%

C/C(=C(/c1ccccc1)c1ccc(N2C(=O)c3cccc4c(NCc5ccccc5)ccc(c34)C2=O)cc1)c1ccccc1
inactive: [1] 83.6% | [2] 95% | [3] 102% | [4] 101% | [5] 111% | [6] 94.8% | [7] 110% | [9] 96% | [8] 97.9%

O=P(O)(c1ccccc1)c1ccccc1I
inactive: [1] 88.8% | [2] 98.2% | [3] 103% | [4] 102% | [5] 86.8% | [6] 96.2% | [7] 108% | [9] 97% | [8] 98.8%

Cn1c(=O)c2c(nc(N3CCCC3)n2C)n(C)c1=O
inactive: [1] 100% | [2] 100% | [3] 99.1% | [4] 99.1% | [5] 103% | [6] 98.5% | [7] 110% | [9] 105% | [8] 103%

COc1cc(-c2cc3ncccc3c3nc(N)c4cccnc4c23)cc(OC)c1OC
inactive: [1] 28.3% | [2] 26.9% | [3] 35.7% | [4] 54.3% | [5] 20.5% | [6] 41% | [7] 15.1% | [9] 16.8% | [8] 10.5%

COc1ccc(C2(Cl)c3ccccc3N(c3ccccc3)c3ccccc32)cc1
inactive: [3] 17% | [6] 17.5% | [8] 21.4%
active: [1] 3.25% | [2] 6.73% | [4] 3.18% | [5] -11.1% | [7] -43.9%

From PubChem BioAssay (NCI)
